In PubChem BioAssay (NCI) one finds growth data, which are given here for 14 compounds.

Compounds without any hit were thinned out: in the full panel of roughly 83,000, 20% have a hit.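 Growth was measured after 48 h exposure to one concentration of compound in 96-well plates. Values under 10 count as active.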 Calls of active or inactive are those of the source.

The subject of the test is HL-60(TB) leukemia. The test can be described thus: NCI-60 one-dose screen, 48 h (100 = growth as untreated, 0 = no growth, -100 = all killed). The settings on record: 10 µM unless noted.
As to `COc1ccc(/C=C(\C#N)c2cc3ccccc3[nH]2)cc1`, the growth is 14.8% (inactive). For `Cn1cc(-c2nc(-c3c[nH]c4ncccc34)cs2)c2cccnc21`, the growth was 48.1% (inactive). Take `Cc1cc2cc3cc(C)c(N(C)C)cc3[n+](C)c2cc1N(C)C`: the growth was 47% (inactive). Then `CCCC(=O)NC(c1ccc2c(c1)OCO2)c1cc(Cl)c2cccnc2c1O` (centres undefined), with -19.5% (active). `CCN(CC)CCNc1ccc([N+](=O)[O-])c2sc3ccccc3c(=O)c12`: the growth was 17% (inactive). For `COc1ccc(-c2nn(-c3cccc(NC(=O)Nc4cccc(C(F)(F)F)c4)c3)cc2-c2ccncc2)cc1Cl`, the growth is 3.19% (active). For `Nc1ccc(S(=O)(=O)Nc2ccsc2-c2nc(-c3ccccc3)no2)cc1`, the growth was 35.1% (inactive). Then `CCCCCCC(C)N(CC(C)(C)O)C(=O)c1ccc([N+](=O)[O-])cc1` (centres undefined), with 95.7% (inactive); and `C=C(C(=O)c1ccccc1)C(NC(C)(C)C)c1ccccc1` (centres undefined), with -14.7% (active). `CN1C(=O)N(C)C2C1NN=c1s/c(=C\c3ccc(C(F)(F)F)cc3)c(=O)n12` (centres undefined): the growth was -6.25% (active). Under `COc1ccc2c(c1)O/C(=C\c1cccc(OCC(=O)Nc3nc4c(s3)CCCC4)c1)C2=O` stands 27.4% (inactive); under `O=S(=O)(O)c1ccc(O)c(C2CCCCC2)c1`, 131% (inactive). On to `C=C(C)[C@@H]1CC[C@]2(C(=O)O)CC[C@]3(C)[C@H](CC[C@@H]4[C@@]5(C)C[C@@H](CC#Cc6ccc(C(F)(F)F)cc6)[C@H](O)C(C)(C)[C@@H]5CC[C@]43C)[C@@H]12`, for which the growth is 7.01% (active). `Cc1ccc(NS(=O)(=O)c2ccc3c(c2)C(=O)CC(c2ccc(C(=O)C(C)C)cc2)N3)cc1C` (centres undefined): the growth was 61.4% (inactive).
